Where “and” joins values, the source holds several entries; their conditions need not be identical. Identical values can stand only once. The panel holds about 83,000 compounds, 20% with a hit somewhere; the sample as a whole holds those more often.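 Testing used 96-well plates and a 48-hour single-concentration exposure. Example: -40 means 40% of the starting cells died.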 Calls of active or inactive are those of the source. How the source made its calls: active means growth percent below 10; inactive means the rest.
These molecules were tested on T-47D breast (assay: NCI-60 one-dose screen, 48 h (100 = growth as untreated, 0 = no growth, -100 = all killed)). Conditions: 10 µM unless noted.

Structure (SMILES) | growth
COC(=O)c1ccccc1Cl | 94% (inactive)
CCC(C)NC(=O)c1ccccc1C (centres undefined) | 94.3% (inactive)
COc1ccc(CCl)c(C)c1OC | 102% (inactive)
Cc1c(Cl)cc(Cl)c(N)c1Cl | 104% (inactive)
O=C1CCC(=O)N1CC1CC2CCC1C2 (centres undefined) | 100% (inactive) and 79.2% (inactive)
O=C(O)c1ccc2c3ccc(C(=O)O)c4c(C(=O)O)ccc(c5ccc(C(=O)O)c1c25)c43 | 97.2% (inactive)
Cc1onc(-c2c(F)cccc2Cl)c1-c1ncc(-c2ccc(Cl)cc2)o1 | 73.9% (inactive) and 35.8% (inactive)
CCCCCc1cc[n+](CC(=O)c2ccccc2)cc1 | 95.4% (inactive) and 101% (inactive)
C(=N\OCCc1ccccc1)/c1ccccn1 | 114% (inactive)
COc1cc([C@@H]2c3cc4c(cc3[C@H](O)[C@H]3COC(=O)[C@@H]23)OCO4)cc(OC)c1OC | 40.1% (inactive) and 71.1% (inactive)
COc1ccc(/C=N/NC(N)=S)cc1 | 85.6% (inactive)
N=c1sc2ccccc2n1CC(=O)O | 95.8% (inactive)
O=C(O)/C=C/C=C/c1ccccc1 | 100% (inactive) and 105% (inactive)
CC(C)(C)OC(=O)CC1(O)CCCCC1 | 99.8% (inactive)
Cc1nc(Nc2ccc(Cl)cc2)c2cnn(-c3ccccc3)c2n1 | 101% (inactive)
CC(=O)Oc1cc(C)c(OC(C)=O)c(C)c1C | 82.2% (inactive)
CCC(C)(O)CCC(C)(O)CC (centres undefined) | 96% (inactive)
Clc1ccc2sc(-c3ccccc3)nc2c1 | 56.8% (inactive)
Cc1ccc([N+](=O)[O-])cc1Br | 89.1% (inactive)
COCCCNC1=C(C#N)C(=O)NC(c2cccs2)S1 (centres undefined) | 89% (inactive)

Structure (SMILES) | growth
OCCSc1ccc(Cl)cc1 | 101% (inactive) and 72.3% (inactive)
Nc1[nH][nH]c(=O)c1N=Nc1ccccc1 | 113% (inactive) and 102% (inactive)
CS(=O)(=O)c1nsc(N)n1 | 95% (inactive)
Cc1cc(Cl)nc(Nc2ccccc2)n1 | 90.4% (inactive)
O=C(O)C1CSCN1 (centres undefined) | 107% (inactive) and 97.9% (inactive)
C/C=C(/C(=O)NC(N)=O)C(C)C | 99.1% (inactive)
O=[N+]([O-])c1ccc(NC(c2ccccc2)c2ccc3cccnc3c2O)cc1 (centres undefined) | 37.2% (inactive)
CCCCC/C(C)=N\NC(N)=S | 33.6% (inactive)
CC(C)(C)C1CCC(=NO)CC1 (centres undefined) | 96.6% (inactive)
CCOC(C)=N | 103% (inactive)
CN(C)C(=S)N(C)C | 98.5% (inactive)
NNC(=O)Nc1ccccc1 | 109% (inactive)
COC(=O)c1cc(C(=O)OC)cc([N+](=O)[O-])c1 | 111% (inactive)
OCCS | 92.8% (inactive)
COc1ccc(/C=N/Nc2nc3ccccc3s2)cc1 | 86.6% (inactive)
Cc1cc(O)c(C(C)C)cc1N=O | 82.5% (inactive) and 90.9% (inactive)
O=C(c1ccccc1)C1(Br)CCCCC1 | 94.7% (inactive)
COc1ccc2oc3c(ccc[n+]3C)c(=O)c2c1 | 85.9% (inactive)
CCCC(=O)Oc1ccc(CC)cc1 | 90.9% (inactive)

— PubChem BioAssay (NCI)
